From PubChem BioAssay (NCATS) come the findings set out here.

The nature of assay [1]: qHTS assay for measurement of the activity of small molecule inhibitors on Zika virus induced Caspase-3 activity in human iPSC derived neural progenitor cells (hNPCs) (AID 1224857). Further: nearly all actives have a fitted effect of over 65% in size. In a few lines:
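Human iPSC-derived neural progenitor cells pretreated 1 hr with compounds, then infected with Zika virus (2 FFU/cell) for 6 hours at 37 C. Caspase-3/7 measured by Caspase-Glo luminescence; % inhibition calculated from induction scaled to uninfected (0%) and infected (100%) wells.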

Assay [2] can be described thus: qHTS assay for measurement of the activity of small molecule inhibitors on Zika virus induced Caspase-3 activity in human astrocytoma cells (AID 1224859). Summed up:
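SNB-19 astrocytoma cells, 250/well, pretreated 1 h with compounds, then Zika virus at 2 FFU/cell for 6 h at 37 C; Caspase-Glo 3/7 luminescence after 30 min; percent inhibition normalised to uninfected and infected controls.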

Assay [3] concerns the target Atrial natriuretic peptide receptor 2 (Homo sapiens) (UniProt P20594). The assay can be described thus: Natriuretic polypeptide receptor (hNpr2) antagonism - Pilot subtype selectivity assay (AID 1347050; calls by dose curve; further: potency means the concentration at half of the fitted maximal effect). In a few lines: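 Pilot selectivity screen against hNpr2: HEK293 cGMP-sensor cells are treated with LOPAC1280 compounds, then with hNppC peptide at 1 nM final. The cGMP-driven luminescence change over 20 min at room temperature is the read-out.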

Assay [4] in a line: NS1 protein of Zika virus - qHTS assay to identify small molecule inhibitors in human HEK 293 cells (AID 1347053). Further: series mostly up to about 46 µM; nearly all actives have a fitted effect of over 55% in size. Summed up:
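HEK 293 cells pretreated with compound for 1 h, then infected with ZIKV MR766 (MOI 0.5) for 24 h at 37 C. NS1 detected by TR-FRET with two anti-NS1 antibodies; normalized to uninfected (0%) and infected (100%) wells.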

Assay [5] deals with T1, Tyrosine-protein phosphatase non-receptor type substrate 1 (Homo sapiens) + Leukocyte surface antigen CD47 (Homo sapiens) (UniProt P78324+Q08722). Description: CD47-SIRPalpha protein protein interaction - LANCE assay qHTS validation (AID 1347057; active means well fitted curve in the direction sought with a large enough effect in the signal ratio, with a control signal flat, not every such curve was filed as active; the % refers to the signal ratio; further: series mostly up to about 38 µM). In a few lines:
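First, His-tagged CD47 and Eu-labelled anti-His antibody met the compound for 30 min; next, site-specifically biotinylated SIRPalpha was added for 30 min; finally streptavidin-APC was added before reading the TR-FRET ratio.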

Assay [6] concerns the target T1, Tyrosine-protein phosphatase non-receptor type substrate 1 (Homo sapiens) + Leukocyte surface antigen CD47 (Homo sapiens). Description: CD47-SIRPalpha protein protein interaction - HTRF assay qHTS validation (AID 1347058; active means well fitted curve in the direction sought with a large enough effect in the signal ratio, not every such curve was filed as active; the % refers to the signal ratio;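 further: recombinant soluble extracellular CD47 with His tag and biotinylated SIRPalpha domains; series mostly up to about 38 µM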). Summed up:
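TR-FRET read (Ch1/Ch2 ratio) of soluble extracellular CD47 and Avi-biotinylated SIRPalpha domains in PBS pH 7.4 with 0.05% IGEPAL; 7-point compound titration. Sequential 30 min room-temperature steps; non-biotinylated SIRPalpha as control inhibitor.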

For assay [7] the target is unchanged. Description: CD47-SIRPalpha protein protein interaction - Alpha assay qHTS validation (AID 1347059).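 Further: bead proximity luminescence from CD47 binding SIRPalpha after compound preincubation with SIRPalpha.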 In a few lines:
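Binding is measured by AlphaScreen proximity: Ni-NTA acceptor beads capture His-CD47, streptavidin donor beads capture biotin-SIRPalpha. Each of three additions (SIRPalpha with compound, CD47, beads) incubates 30 min at room temperature protected from light.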

For assay [8], the target named is Parathyroid hormone/parathyroid hormone-related peptide receptor (Homo sapiens) (UniProt Q03431). The assay can be described thus: qHTS for PTHR1 Agonists: Optimization Screen against the NCGC LOPAC library (AID 1347079).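 Further: GloSensor cAMP luminescence in HEK-293 GP2 cells expressing human PTHR1 with IBMX.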 Summed up:
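Compounds were tested across a qHTS titration. PTHR1-expressing GP2 cells report cAMP rises via GloSensor luminescence after 1 hr compound exposure at 37C with IBMX present.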

The target in assay [9] is N-terminal Xaa-Pro-Lys N-methyltransferase 1 (Homo sapiens) (UniProt Q9BV86). The assay can be described thus: qHTS Assay for Inhibitors of N-terminal methyltransferase 1 (NTMT1): LOPAC validation of the NTMT1 SAHH-coupled ThioGlo3 Assay (AID 1347143).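 Further: SAH from peptide methylation measured as thiol fluorescence via SAHH coupling and ThioGlo3; nearly all actives have a fitted effect of over 70% in size.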 Further: potency means the concentration at half of the fitted maximal effect. In a few lines:
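Inhibition of NTMT1 methylation of peptide SPKRIA is followed by converting SAH with SAHH and labelling the released thiol with ThioGlo3. Plates are read at 340/450nm before and 30 min after reagent addition, both at room temperature.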

Assay [10] has as its system Zika virus NS2B-NS3 protease (unlinked). The assay can be described thus: Optimization of GU AMC qHTS for Zika virus inhibitors: Unlinked NS2B-NS3 protease assay (AID 1347151). Further: nearly all actives have a fitted effect of over 80% in size. Further: potency means the concentration at half of the fitted maximal effect. In a few lines: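 Unlinked protease (25 nM final); buffer 10 mM Tris-HCl pH 8.0 + 0.01% Tween 20; AMC substrate; 15 min RT, dark; Δfluorescence normalized to no-inhibitor/no-enzyme controls; 4-parameter Hill fit.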

Assay [11] addresses Atrial natriuretic peptide receptor 1 (Homo sapiens) (UniProt P16066). The assay can be described thus: Natriuretic polypeptide receptor (hNpr1) antagonism - Pilot screen (AID 1347049; calls by dose curve;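 further: agonist-evoked cGMP luminescence read 20 min after hNppA addition; series mostly up to about 58 µM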). Summed up:
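Readout is cGMP-driven firefly luciferase luminescence in HEK293 cells carrying hNpr1 and a PDE5-domain GloSensor, read before and 20 min after 0.1 nM hNppA stimulation. Cells had 2% substrate reagent for 2 h and test compound for 30 min.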

Assay [12] is described as follows: P-glycoprotein substrates identified in KB-8-5-11 adenocarcinoma cell line, qHTS therapeutic library screen (AID 1346987). Further: potency means the concentration at half of the fitted maximal effect; nearly all actives have a fitted effect of over 65% in size. In a few lines: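 P-gp-mediated resistance screen: KB-8-5-11 cells treated 72 h with compounds in dose-response. CellTiter-Glo viability.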
Assay [13] in a line: Natriuretic polypeptide receptor (hNpr1) antagonism - Pilot counterscreen GloSensor control cell line (AID 1347045; calls by dose curve; further: series mostly up to about 38 µM). Summed up:
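This counterscreen uses HEK293 cells expressing the GIP/pGS-40F cGMP biosensor. Compound-treated cells are challenged with 50 uM sodium nitroprusside, and the luciferase signal is compared before and after stimulation.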

The target of the next assay is Furin (Homo sapiens) (UniProt P09958). The assay can be described thus: Furin counterscreen qHTS for Zika virus inhibitors (AID 1347149). Further: potency means the concentration at half of the fitted maximal effect; nearly all actives have a fitted effect of over 70% in size. In a few lines:
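Fluorogenic cleavage of BOC-RVRR-AMC (2 microM final, Km ~15 µM) was monitored (ex 340, em 450 nm) at 37C after 15 min RT preincubation of 5 nM furin with compounds in HEPES pH 7.0 buffer with CaCl2 and Triton X-100. Percent inhibition was fitted to a 4-parameter Hill curve.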

Assay [14] has as its system Zika virus NS2B-NS3 protease (linked construct). Description: Confirmatory screen NINDS AMC qHTS for Zika virus inhibitors (AID 1347152). Further: potency means the concentration at half of the fitted maximal effect; nearly all actives have a fitted effect of over 70% in size. Summed up:
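Enzyme (1 nM, linked construct) was preincubated with compound for 15 minutes at room temperature in 10 mM Tris-HCl pH 8.0 with 0.01% Tween 20. Bz-Nle-Lys-Arg-Arg-AMC was then added to 10 microM, and AMC fluorescence was recorded immediately and after 15 minutes.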

Assay [15] has as its system Zika virus NS2B-NS3 protease (unlinked complex). The assay can be described thus: Confirmatory screen GU AMC qHTS for Zika virus inhibitors (AID 1347153). Further: nearly all actives have a fitted effect of over 70% in size. In a few lines: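 Unlinked NS2B-NS3 complex (25 nM) in 10 mM Tris-HCl pH 8.0, 0.01% Tween 20 preincubated 15 min with compound, then 10 microM Bz-Nle-KRR-AMC (Km 18.3 µM). Fluorescence change over 15 min, normalized, Hill-fitted.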

Unmarked numbers belong to inactive results. Inconclusive results are not listed. Activity calls are given as the source filed them. Unless noted, the call rests on the fitted dose curve; in most records, active means well fitted curve in the direction sought with a large enough effect; inconclusive means small, poorly fitted or top-dose-only effect, or another doubt; inactive means no such curve, though single readings can be large; an effect the other way counts as inactive or inconclusive. Residues, ends and D or L forms follow the SMILES beside them. *: point of attachment. Cbz = O=C(OCc1ccccc1)*

T1 sequence (P78324 whole entry, looked up): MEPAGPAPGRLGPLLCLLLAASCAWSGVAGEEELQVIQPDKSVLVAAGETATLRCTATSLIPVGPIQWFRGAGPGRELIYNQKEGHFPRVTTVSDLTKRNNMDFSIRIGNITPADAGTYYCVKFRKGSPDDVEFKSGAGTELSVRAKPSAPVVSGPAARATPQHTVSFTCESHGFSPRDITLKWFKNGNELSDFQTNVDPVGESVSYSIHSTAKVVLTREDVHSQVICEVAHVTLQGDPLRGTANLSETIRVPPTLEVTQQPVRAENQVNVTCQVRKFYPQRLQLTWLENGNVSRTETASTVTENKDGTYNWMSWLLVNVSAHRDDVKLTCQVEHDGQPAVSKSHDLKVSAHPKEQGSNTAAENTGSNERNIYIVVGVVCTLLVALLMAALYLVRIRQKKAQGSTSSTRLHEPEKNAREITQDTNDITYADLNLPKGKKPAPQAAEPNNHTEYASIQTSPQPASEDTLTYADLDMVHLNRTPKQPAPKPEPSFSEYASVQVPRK
T1 sequence (Q08722 whole entry, looked up): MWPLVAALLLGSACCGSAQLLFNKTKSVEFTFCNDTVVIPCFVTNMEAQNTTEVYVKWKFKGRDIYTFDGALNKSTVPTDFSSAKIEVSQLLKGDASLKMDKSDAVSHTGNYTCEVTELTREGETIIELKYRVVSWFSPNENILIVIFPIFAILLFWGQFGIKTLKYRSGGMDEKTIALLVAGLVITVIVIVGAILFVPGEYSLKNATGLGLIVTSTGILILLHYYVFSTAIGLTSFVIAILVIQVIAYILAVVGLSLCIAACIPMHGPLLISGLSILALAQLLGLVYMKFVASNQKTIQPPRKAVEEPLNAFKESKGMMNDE
Sequence of Parathyroid hormone/parathyroid hormone-related peptide receptor (Homo sapiens) (Q03431 whole entry, looked up): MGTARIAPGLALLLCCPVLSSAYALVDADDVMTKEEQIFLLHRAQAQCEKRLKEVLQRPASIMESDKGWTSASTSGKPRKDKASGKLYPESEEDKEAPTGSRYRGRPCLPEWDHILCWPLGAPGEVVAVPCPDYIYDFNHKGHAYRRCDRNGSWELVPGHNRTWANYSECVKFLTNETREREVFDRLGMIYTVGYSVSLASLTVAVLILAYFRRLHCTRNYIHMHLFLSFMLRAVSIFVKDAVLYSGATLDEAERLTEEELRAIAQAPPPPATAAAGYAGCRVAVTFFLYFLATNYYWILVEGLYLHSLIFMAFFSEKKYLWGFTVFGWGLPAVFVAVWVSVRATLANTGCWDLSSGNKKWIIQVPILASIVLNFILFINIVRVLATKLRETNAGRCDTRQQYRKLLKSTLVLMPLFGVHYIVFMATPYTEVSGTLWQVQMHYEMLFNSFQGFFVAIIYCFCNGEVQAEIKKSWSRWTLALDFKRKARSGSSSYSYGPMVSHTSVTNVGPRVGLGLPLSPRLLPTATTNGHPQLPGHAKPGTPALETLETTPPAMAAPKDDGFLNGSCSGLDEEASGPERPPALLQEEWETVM
Sequence of Atrial natriuretic peptide receptor 1 (Homo sapiens) (P16066 whole entry, looked up): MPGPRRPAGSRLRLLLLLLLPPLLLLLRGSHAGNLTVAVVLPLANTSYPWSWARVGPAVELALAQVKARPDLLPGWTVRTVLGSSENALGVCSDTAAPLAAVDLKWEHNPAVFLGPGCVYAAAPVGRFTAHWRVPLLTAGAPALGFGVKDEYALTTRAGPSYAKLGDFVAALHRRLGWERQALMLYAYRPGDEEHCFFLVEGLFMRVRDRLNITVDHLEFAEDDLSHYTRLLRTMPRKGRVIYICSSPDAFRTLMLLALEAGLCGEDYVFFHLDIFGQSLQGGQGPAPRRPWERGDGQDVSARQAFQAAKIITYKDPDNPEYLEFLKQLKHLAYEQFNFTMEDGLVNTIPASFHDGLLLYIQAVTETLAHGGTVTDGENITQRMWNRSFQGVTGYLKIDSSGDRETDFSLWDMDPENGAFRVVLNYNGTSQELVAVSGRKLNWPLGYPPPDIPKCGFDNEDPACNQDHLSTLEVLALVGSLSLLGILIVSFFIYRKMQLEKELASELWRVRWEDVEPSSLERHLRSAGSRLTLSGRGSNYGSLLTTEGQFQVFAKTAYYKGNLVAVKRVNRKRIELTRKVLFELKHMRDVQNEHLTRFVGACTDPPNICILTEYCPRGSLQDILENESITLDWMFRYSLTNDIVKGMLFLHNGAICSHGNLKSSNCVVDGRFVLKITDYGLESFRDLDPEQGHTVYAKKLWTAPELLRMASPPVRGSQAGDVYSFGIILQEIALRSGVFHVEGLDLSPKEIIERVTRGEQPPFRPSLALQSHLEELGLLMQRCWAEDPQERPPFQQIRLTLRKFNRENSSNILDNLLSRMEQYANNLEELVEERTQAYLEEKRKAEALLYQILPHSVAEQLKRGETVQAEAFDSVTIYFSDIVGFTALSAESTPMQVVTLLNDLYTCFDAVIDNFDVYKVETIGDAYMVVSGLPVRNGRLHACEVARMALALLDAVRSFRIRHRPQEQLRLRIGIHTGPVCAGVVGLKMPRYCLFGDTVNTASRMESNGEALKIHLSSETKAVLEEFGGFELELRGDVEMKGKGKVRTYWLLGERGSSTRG
Sequence of Atrial natriuretic peptide receptor 2 (Homo sapiens) (P20594 whole entry, looked up): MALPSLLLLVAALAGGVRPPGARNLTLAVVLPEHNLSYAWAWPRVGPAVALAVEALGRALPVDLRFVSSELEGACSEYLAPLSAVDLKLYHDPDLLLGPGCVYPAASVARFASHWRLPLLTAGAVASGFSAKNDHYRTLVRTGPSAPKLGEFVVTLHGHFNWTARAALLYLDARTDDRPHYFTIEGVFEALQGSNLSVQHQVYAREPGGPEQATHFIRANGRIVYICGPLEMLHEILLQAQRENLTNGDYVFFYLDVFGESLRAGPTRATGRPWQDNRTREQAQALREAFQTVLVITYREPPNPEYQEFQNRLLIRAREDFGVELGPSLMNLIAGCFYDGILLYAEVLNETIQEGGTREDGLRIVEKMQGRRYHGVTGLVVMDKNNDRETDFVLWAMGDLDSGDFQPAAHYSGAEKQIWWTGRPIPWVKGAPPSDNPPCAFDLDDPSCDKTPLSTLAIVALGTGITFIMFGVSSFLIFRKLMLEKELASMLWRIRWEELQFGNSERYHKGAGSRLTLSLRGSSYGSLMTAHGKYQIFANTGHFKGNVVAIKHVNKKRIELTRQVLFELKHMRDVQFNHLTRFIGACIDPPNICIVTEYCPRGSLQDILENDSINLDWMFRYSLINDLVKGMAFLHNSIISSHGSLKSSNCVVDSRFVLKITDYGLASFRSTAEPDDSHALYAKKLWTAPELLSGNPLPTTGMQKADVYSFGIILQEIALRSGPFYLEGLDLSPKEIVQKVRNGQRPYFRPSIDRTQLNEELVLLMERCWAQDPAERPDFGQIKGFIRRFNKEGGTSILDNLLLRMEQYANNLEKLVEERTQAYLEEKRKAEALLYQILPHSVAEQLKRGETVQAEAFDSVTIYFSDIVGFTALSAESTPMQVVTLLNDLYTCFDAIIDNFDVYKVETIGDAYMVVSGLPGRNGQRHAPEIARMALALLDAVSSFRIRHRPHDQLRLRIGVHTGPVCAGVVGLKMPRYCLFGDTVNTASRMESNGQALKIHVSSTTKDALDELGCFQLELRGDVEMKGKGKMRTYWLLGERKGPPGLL
Sequence of N-terminal Xaa-Pro-Lys N-methyltransferase 1 (Homo sapiens) (Q9BV86 whole entry, looked up): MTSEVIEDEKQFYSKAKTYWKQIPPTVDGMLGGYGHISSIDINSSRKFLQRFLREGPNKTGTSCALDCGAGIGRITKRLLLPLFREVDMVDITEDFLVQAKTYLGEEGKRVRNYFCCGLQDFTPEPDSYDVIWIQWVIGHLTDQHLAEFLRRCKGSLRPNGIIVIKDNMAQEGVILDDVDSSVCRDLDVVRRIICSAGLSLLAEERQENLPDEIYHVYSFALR
Sequence of Furin (Homo sapiens) (P09958 whole entry, looked up): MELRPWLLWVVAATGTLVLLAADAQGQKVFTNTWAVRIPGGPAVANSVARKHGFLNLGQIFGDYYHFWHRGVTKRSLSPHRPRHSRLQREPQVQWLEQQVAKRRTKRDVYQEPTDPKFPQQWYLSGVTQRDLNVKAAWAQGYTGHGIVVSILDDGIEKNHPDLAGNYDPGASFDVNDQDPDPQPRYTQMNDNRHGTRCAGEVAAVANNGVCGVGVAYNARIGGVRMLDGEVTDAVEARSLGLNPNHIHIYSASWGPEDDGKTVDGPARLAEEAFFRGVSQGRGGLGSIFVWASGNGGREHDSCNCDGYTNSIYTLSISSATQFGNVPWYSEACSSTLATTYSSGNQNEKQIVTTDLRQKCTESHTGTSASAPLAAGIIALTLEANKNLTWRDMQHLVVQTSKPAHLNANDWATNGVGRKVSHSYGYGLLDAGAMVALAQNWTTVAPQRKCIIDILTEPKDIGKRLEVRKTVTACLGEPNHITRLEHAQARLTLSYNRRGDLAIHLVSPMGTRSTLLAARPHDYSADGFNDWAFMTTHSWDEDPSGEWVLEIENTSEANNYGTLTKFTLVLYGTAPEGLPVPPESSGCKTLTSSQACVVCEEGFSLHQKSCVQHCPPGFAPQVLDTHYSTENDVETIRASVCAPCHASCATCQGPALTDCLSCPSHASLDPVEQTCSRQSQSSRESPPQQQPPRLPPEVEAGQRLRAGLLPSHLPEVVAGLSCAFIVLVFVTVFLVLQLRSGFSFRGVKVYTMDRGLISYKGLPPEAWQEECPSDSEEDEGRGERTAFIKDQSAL

As to `COc1ccc(CCn2nnnc2C2(c3ccc(C)cc3)CC2)cc1`, the Potency entry in [1], in [2], in [3], in assay [4], in [5] and in [7] was “inactive” in each case. Besides, the Potency entry in assay [8], in [9] and in assay [10] was “inactive” in each case. Further, in assay [6], the result was inactive.
Consider `CCN(c1nc(N)c(C(=O)N=C(N)N)nc1Cl)C(C)C`, for which the Potency result in assay [1], in assay [2], in assay [11], in assay [3], in assay [4] and in assay [5] was “inactive” in each case. Moreover, the Potency entry in [7], in [8] and in assay [9] was “inactive” in each case.
In the case of `Nc1nc2[nH]c(=O)cnc2c(=O)[nH]1`, the Potency result in assay [1], in assay [2], in assay [11], in [3], in assay [4] and in assay [5] was “inactive” in each case. The Potency result in assay [7] and in [8] was “inactive” throughout. Also, the outcome in assay [6] was inactive. The Potency in assay [9] is 56.2 µM (active); in [10], 13.4 µM (active).
As for `CN(C)S(=O)(=O)c1ccc2c(c1)/C(=C/c1cc3c([nH]1)CCCC3)C(=O)N2`, the Potency result in [2], in [4], in assay [7], in assay [8], in assay [9] and in assay [10] was “inactive” throughout. In assay [12], the Potency was 6.51 µM (active).
With `N[C@@H](CCC(=O)N[C@H](CSN=O)C(=O)NCC(=O)O)C(=O)O`, the Potency result in [1], in assay [2], in [11], in assay [3], in assay [5] and in assay [7] was “inactive” in each case. The Potency result in assay [8], in assay [9] and in assay [10] was “inactive” each time. Further, the result in assay [6] was inactive.
As to `CSC(N)=NCCC[C@H](N)C(=O)O`, the Potency entry in [1], in assay [2], in assay [11], in assay [3], in assay [4] and in [5] was “inactive” in each case. The Potency result in [7], in assay [8], in assay [9] and in assay [10] was “inactive” throughout. In addition, the result in assay [6] was inactive.
Consider `Cc1ccc([N+](=O)[O-])cc1S(=O)(=O)N(C)C`, for which the Potency result in assay [1], in assay [2], in assay [11], in [3], in assay [4] and in assay [5] was “inactive” throughout. The Potency entry in [7], in assay [8], in [9] and in [10] was “inactive” each time.
Take `CCCCCC[C@@H]([C@@H](C)O)n1cnc2c(N)ncnc21`: the Potency result in assay [1], in assay [2], in assay [11], in assay [3], in assay [4] and in assay [5] was “inactive” throughout. Further, the Potency entry in assay [7], in [8] and in assay [10] was “inactive” in each case. Also, the outcome in assay [6] was inactive.
Consider `CCCCCC(O)CCCC(=O)O` (stereo not drawn), for which the Potency result in assay [1], in assay [2], in assay [11], in [3], in [4] and in assay [7] was “inactive” throughout. Moreover, the Potency result in assay [8], in assay [9] and in assay [10] was “inactive” in each case. The result in [6] was inactive.
On to `CN1CCCC1CCOC(C)(c1ccccc1)c1ccc(Cl)cc1` (stereo not drawn), for which the Potency entry in assay [1], in assay [2], in assay [11], in assay [4], in assay [5] and in assay [7] was “inactive” in each case. Further, the Potency entry in [8] and in [10] was “inactive” in each case. Also, the Potency in assay [3] was 11.7 µM (active). Moreover, the outcome in [6] was inactive.
`CNC(=O)c1cc2c(cn1)[nH]c1ccccc12`: the Potency result in assay [2], in [13], in [11], in assay [3], in assay [4] and in assay [5] was “inactive” throughout. Moreover, the Potency result in [7], in [8] and in assay [15] was “inactive” in each case. Further, the outcome in assay [6] was inactive. In addition, the Potency in [9] was 56.2 µM (active); in the assay with Furin (Homo sapiens), 24.1 µM (active); in assay [10], 26.7 µM (active); in [14], 24.1 µM (active).
Turning to `NCC(O)C1CCCCCCC1` (stereo not drawn), the Potency result in assay [2], in assay [13], in [11], in [3], in [4] and in [5] was “inactive” throughout. Moreover, the Potency result in [7], in [8] and in assay [10] was “inactive” in each case. Further, the outcome in [6] was inactive.
On to `CC(C)[C@H](NC(=O)OCc1ccccc1)C(=O)N[C@H](C=O)Cc1ccccc1` (Cbz-Val-Phe-aldehyde), for which the Potency entry in [2], in assay [13], in assay [11], in assay [3], in [4] and in assay [5] was “inactive” in each case. The Potency result in assay [7], in assay [8], in assay [9] and in assay [10] was “inactive” in each case. Further, the outcome in [6] was inactive.
Turning to `OC1(c2ccc(Cl)cc2)CCN(Cc2c[nH]c3ccccc23)CC1`, the Potency result in [2], in assay [13], in assay [3], in [5], in assay [7] and in [8] was “inactive” throughout. Moreover, the Potency entry in assay [9] and in assay [10] was “inactive” in each case. Besides, the result in assay [6] was inactive.
For `CC(C)(C)NCC(O)COc1cccc2[nH]c(=O)[nH]c12` (stereo not drawn), the Potency entry in assay [2], in assay [13], in assay [11], in [3], in assay [4] and in [5] was “inactive” throughout. In addition, the Potency result in assay [7], in [8], in [9] and in assay [10] was “inactive” in each case. The outcome in assay [6] was inactive.
In the case of `CCOC(=O)C12CC1/C(=N/O)c1ccccc1O2` (stereo not drawn), the Potency result in [2], in assay [11], in assay [3], in assay [4], in assay [5] and in [7] was “inactive” each time. Besides, the Potency result in assay [8], in [9] and in [10] was “inactive” in each case. The outcome in [6] was inactive.
